From PubChem BioAssay (NCATS) come the findings set out here.

SMILES strings stand for the structures. Records with an inconclusive call do not appear. Calls of active or inactive are those of the source. The call rests on the fitted dose curve; in most records, active means well fitted cell-killing curve with a large enough effect; inconclusive means small, poorly fitted or top-dose-only effect, or effect the other way; inactive means flat fitted curve, though single readings scatter.
On the % scale 0 is the no-effect control and ±100 the full control effect; potency means the concentration at half of the fitted maximal effect.

This experiment concerns C33A. Kind of experiment: Primary qHTS to identify gynecologic anti-cancer compounds using libraries of approved drugs and bioactive compounds (AID 1345084). Further: nearly all actives have a fitted effect of over 55% in size. Particulars: Gynecologic cancer cell panel viability, ATPlite luminescence, 48 h; series mostly up to 57.5 µM; activity change, negative = cytotoxicity: at the top concentration. Summed up: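 Cells, 1,000 per well, plated 16 h, then exposed 48 h at 37 C to compounds. Viability by ATPlite luminescence after 15 min at room temperature.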
(In general: In qHTS, concentration-response curves come from the screen itself.)
`COC(=O)CC(C)(O)CC(=O)OCc1ccc(O[C@@H]2O[C@H](CO)[C@@H](O)[C@H](O)[C@H]2O)cc1` (some centres undefined): the “activity change, negative = cytotoxicity” value is 0.146% [at 25.3 µM] (inactive).

Take `CC[C@@H](O)C[C@@H]1C(C)=C[C@@H]2CCCC[C@@H]2[C@@]1(C)C(=O)O`: the “activity change, negative = cytotoxicity” value is 0.664% (inactive).

For the compound `C=C1CCC2C(C)(C(=O)O)CCCC2(C)C1CC/C(=C\CO)CO` (centres undefined), the “activity change, negative = cytotoxicity” value is 7.95% [at 38.5 µM] (inactive).

For the compound `Cc1oc2ccccc2c1CNC(=O)NCc1cccs1`, the “activity change, negative = cytotoxicity” value is 15.5% (inactive).

For the compound `CCC(C)C(=O)OC1CC(C)C=C2C=CC(C)C(CCC(O)CC(O)CC(=O)O)C21` (centres undefined), the “activity change, negative = cytotoxicity” value is 11.5% [at 25.3 µM] (inactive).

With `C[C@]12C=C[C@@]3(CCC4[C@](C)(CO)CCC[C@@]4(C)C3CC1)C2` (some centres undefined), the “activity change, negative = cytotoxicity” value was 6.62% (inactive).

On to `CC(C)CC1NC(=O)C(C)NC(=O)C(CC(C)C)OC(=O)CCCNC1=O` (centres undefined), for which the “activity change, negative = cytotoxicity” value is 8.88% [at 38.5 µM] (inactive).

In the case of `COC1/C=C/C(C)(O)C(SCC(N)C(=O)O)CC(=O)OC(C)C(C)CC/C=C/1C` (centres undefined), the “activity change, negative = cytotoxicity” value was -0.633% [at 25.3 µM] (inactive).

Take `CC/C=C\CC1C(=O)C=CC1(CCCCCCCC(=O)O)OC(C)=O` (centres undefined): the “activity change, negative = cytotoxicity” value was 10.6% [at 38.5 µM] (inactive).

Turning to `CC1OC(OC2C(C)OC(OC3C(O)C(CO)OC(O[C@H]4CC[C@@]5(C)C(CC[C@]6(C)C5CC=C5C7[C@@H](C)[C@H](C)CC[C@]7(C(=O)O)CC[C@]56C(=O)O)C4(C)C)C3O)C(O)C2O)C(O)C(O)C1O` (some centres undefined), the activity change, negative = cytotoxicity is -5.63% [at 11.6 µM] (inactive).

Take `C[C@@H]1O[C@@H](OC[C@H]2O[C@@H](OC(CCCCc3ccc(O)cc3)CCc3ccc(O)cc3)[C@H](O)[C@@H](O)[C@@H]2O)[C@H](O)[C@H](O)[C@H]1O` (some centres undefined): the “activity change, negative = cytotoxicity” value was -3.69% [at 25.3 µM] (inactive).

With `CC(c1ncncc1F)C(O)(Cn1cncn1)c1ccc(F)cc1F` (centres undefined), the “activity change, negative = cytotoxicity” value is 22.4% (inactive).

Turning to `CC1(C=O)CC[C@]2(C(=O)O[C@@H]3O[C@H](CO)[C@@H](O)[C@H](O)[C@H]3O)CC[C@]3(C)C(=CCC4[C@@]5(C)C[C@H](O)[C@H](O[C@@H]6OC[C@@H](O)[C@H](O)[C@H]6O)[C@@](C)(CO)C5CC[C@]43C)C2C1` (some centres undefined), the activity change, negative = cytotoxicity is -2.32% [at 11.6 µM] (inactive).

As for `O=C(O)/C=C/c1cc2c(cc1O[C@@H]1O[C@H](CO)[C@@H](O)[C@H](O)[C@H]1O)OCO2`, the “activity change, negative = cytotoxicity” value was 7.43% [at 38.5 µM] (inactive).

Take `CC(C)O[C@@H]1O[C@H](CO)[C@@H](O)[C@H](O)[C@H]1O`: the “activity change, negative = cytotoxicity” value is 20.2% (inactive).

With `CC1=C2C3OC(=O)C(C)C3(O)CCC2(C)CCC1O` (centres undefined), the “activity change, negative = cytotoxicity” value was -3.75% (inactive).

Take `COC(=O)CC1CC(c2ccc(O)cc2)=NO1` (centres undefined): the “activity change, negative = cytotoxicity” value was -22.2% (inactive).

Take `CC(=O)C12OC(C)(C)OC1CC1C3CCC4=CC(=O)C=CC4(C)C3(F)C(O)CC12C` (centres undefined): the “activity change, negative = cytotoxicity” value was 8.06% (inactive).

On to `C[C@H]1O[C@@H](O[C@H]2CC[C@@]3(C)C(CC[C@]4(C)C3CC=C3C5CC(C)(C)CC[C@]5(C(=O)O)CC[C@]34C(=O)O)C2(C)C)[C@H](O)[C@@H](O)[C@@H]1O` (some centres undefined), for which the “activity change, negative = cytotoxicity” value was -0.0126% [at 25.3 µM] (inactive).

On to `C=C1CCC2C(C)(C(=O)OC)CCCC2(C)C1CCC(C)CC(=O)O` (centres undefined), for which the “activity change, negative = cytotoxicity” value is -2.97% [at 38.5 µM] (inactive).

With `COc1ccccc1Oc1ccc(N(Cc2cccnc2)S(=O)(=O)CC(F)(F)F)cc1`, the “activity change, negative = cytotoxicity” value is 14.4% (inactive).

Regarding `COc1ccc(Cl)c(Nc2nc3ccccc3nc2NS(=O)(=O)c2cccc(NC(=O)C(C)(C)N)c2)c1`, the “activity change, negative = cytotoxicity” value was -9.99% (inactive).

Take `COC(=O)C1=CO[C@@H](O[C@@H]2O[C@H](CO)[C@@H](O)[C@H](O)[C@H]2O)[C@H]2[C@@H]1C=C[C@@]21C=C([C@H](C)O)C(=O)O1`: the “activity change, negative = cytotoxicity” value is 12.1% [at 25.3 µM] (inactive).

In the case of `CC1(C)CC2=C3C=CC4C5(C)CCC(O)C(C)(C)C5CCC4(C)C3(C)CCC2(C)C(O)C1` (centres undefined), the “activity change, negative = cytotoxicity” value is -0.589% [at 25.3 µM] (inactive).

As for `O=C(O)c1ccc(OC2OC(CO)C(O)C(O)C2O)cc1` (centres undefined), the “activity change, negative = cytotoxicity” value was 6.38% (inactive).

In the case of `CC(C)CN(C[C@@H](O)[C@H](Cc1ccccc1)NC(=O)O[C@@H]1CO[C@H]2OCC[C@H]21)S(=O)(=O)c1ccc(N)cc1`, the “activity change, negative = cytotoxicity” value is 15.6% (inactive).

As to `C=C1C[C@]23C[C@H]1CC[C@H]2[C@@]1(C)CCC[C@@]2(C)C(=O)O[C@@H]([C@@H]3O)[C@@H]12`, the “activity change, negative = cytotoxicity” value is -0.376% [at 38.5 µM] (inactive).

Regarding `CC(=O)O[C@H]1C[C@@]2(C)[C@@H](CC[C@H]3[C@@]4(C)C=CC(=O)[C@@H](C)[C@@H]4[C@H](O)C(=O)[C@@]32C)/C1=C(/CCC=C(C)C)C(=O)O`, the “activity change, negative = cytotoxicity” value is -3.17% [at 25.3 µM] (inactive).

With `COC(=O)N[C@H](C(=O)N1[C@@H]2CC[C@@H](C2)[C@H]1c1nc2ccc(-c3ccc4c(c3)C(F)(F)c3cc(-c5cnc([C@@H]6CCC7(CC7)N6C(=O)[C@@H](NC(=O)OC)C(C)C)[nH]5)ccc3-4)cc2[nH]1)C(C)C`, the “activity change, negative = cytotoxicity” value is 6.3% [at 25.3 µM] (inactive).

For the compound `COc1ccc(C2(O)c3ccccc3NC(=O)C2O)cc1` (centres undefined), the “activity change, negative = cytotoxicity” value was 2.07% (inactive).

Regarding `O=C(CN1C(=O)C2(CCCC2)NCC1c1cc(F)cc(F)c1)Nc1ccc2c(c1)CC1(C2)C(=O)Nc2ncccc21` (centres undefined), the “activity change, negative = cytotoxicity” value is 8.22% (inactive).

In the case of `C=C1C(=O)OC2CC3(C)C(CC12)C(C)=CC(O)C3OC(C)=O` (centres undefined), the “activity change, negative = cytotoxicity” value is -0.169% [at 38.5 µM] (inactive).

Consider `C[C@@H]1O[C@@H](O[C@H]2[C@H](OC(=O)[C@]34CCC(C)(C)C[C@H]3C3=CCC5[C@@]6(C)C[C@H](O)[C@H](O[C@@H]7O[C@H](CO)[C@@H](O[C@H]8OC[C@](O)(CO)[C@H]8O)[C@H](O)[C@H]7O)[C@@](C)(CO)C6[C@H](O)C[C@@]5(C)[C@]3(C)C[C@H]4O)OC[C@H](O)[C@@H]2O)[C@H](O)[C@H](O)[C@H]1O[C@@H]1OC[C@@H](O)[C@H](O[C@@H]2OC[C@](O)(CO)[C@H]2O)[C@H]1O` (some centres undefined), for which the activity change, negative = cytotoxicity was -2.68% [at 6.55 µM] (inactive).

For `O=C(O)[C@H](Cc1ccc(Nc2nccc3ccncc23)cc1)NC1=C(Br)C(=O)C12CCCCC2`, the “activity change, negative = cytotoxicity” value was 8.21% (inactive).

Take `CC(C)C(C(=O)N(C)C(C)C(N)=O)N(C)C(=O)C1CCCN1C(=O)/C=C/C=C/C(O)C(C)O` (centres undefined): the “activity change, negative = cytotoxicity” value is 4.88% [at 25.3 µM] (inactive).

Turning to `Nc1nc2c(c(=O)[nH]1)C[C@@H](CCc1ccc(C(=O)N[C@@H](CCC(=O)O)C(=O)O)cc1)CN2`, the Potency was 631 nM (active).

Consider `CC1(O)CCCC2(C)C1CCC13CC(CO)C(CCC12)C3` (centres undefined), for which the “activity change, negative = cytotoxicity” value was -2.66% (inactive).

With `CC(=O)/C=C/[C@H]1[C@](C)(O)[C@@H](O)[C@H](OC(C)=O)C2C(C)(C)CCC[C@@]21C` (some centres undefined), the “activity change, negative = cytotoxicity” value was 16% [at 38.5 µM] (inactive).

On to `C=C(C(=O)OC)C1C(O)CC2(C)C(=O)CCC(O)(CO)C2C1O` (centres undefined), for which the “activity change, negative = cytotoxicity” value was 4.64% [at 38.5 µM] (inactive).
